Inconclusive results are not listed. The source made the active and inactive calls. The call rests on the fitted dose curve; in most records, active means well fitted inhibition curve with a large enough effect; inconclusive means small, poorly fitted or top-dose-only effect; inactive means no such curve, though single readings can be large or run the other way.
Test: qHTS to identify inhibitors of the type 1 interferon - major histocompatibility complex class I in skeletal muscle: primary screen against the NCATS Mechanism Interrogation Plate v5.0 (MIPE) Libary (AID 1347411); further: nearly all actives have a fitted effect of over 65% in size
Details: iHSKM cells + IFN-b, HiBiT-tagged MHC-I luminescence, 24 h; series mostly up to 45.8 µM
Procedure, shortened: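 IFN-beta-driven (4 ng/ml) HLA-B-HiBit expression in CRISPR-tagged C25cl48 myoblasts; compounds 11-pt, 1:3, max 46 uM, 24 hr exposure; lytic NanoLuc complementation luminescence.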
Potency means the concentration at half of the fitted maximal effect.

Row | Structure (SMILES) | Potency
1 | CCNCc1nc2c(N)nc3ccccc3c2n1CC(C)(C)O | inactive
2 | CNC(=O)c1cc(Oc2ccc3nc(N[C@@H]4CCCC[C@H]4O)sc3c2)ccn1 | inactive
3 | CN1CCN(c2ccc(C(=O)Nc3n[nH]c4ccc(Cc5cc(F)cc(F)c5)cc34)c(NC3CCOCC3)c2)CC1 | 16.5 µM (active)
4 | Cc1cccc(Oc2cnc(=O)[nH]c2)c1 | inactive
5 | Cc1ccc(-c2ccc3c(ccc4sc5c(c43)NC[C@@H](C)NC5=O)n2)cn1 | 18.6 µM (active)
6 | Nc1ccc(/C=C/C(=O)NCc2cc3cc(-c4ccc(C(=O)N5CCC(F)(F)CC5)cc4)cc(-c4ccc(F)cc4)c3o2)cn1 | inactive
7 | O=C(NCc1cccc(O)c1)Nc1nc(-c2ccncc2)cs1 | 18.6 µM (active)
8 | CS(=O)(=O)c1ccc(-c2nnc(/C=C/c3nnc(-c4ccc(C#N)cc4)o3)n2-c2ccccc2Cl)nc1 | inactive
9 | NC[C@@](O)(c1ccc(Cl)cc1)c1ccc(-c2cn[nH]c2)cc1 | 7.39 µM (active)
10 | COc1cc2ncnc(Nc3ccc(F)c(Cl)c3)c2cc1NC(=O)/C=C/CN1CCCCC1 | 7.39 µM (active)
11 | c1cc(Nc2cc(C3CC3)[nH]n2)nc(Nc2ccc3nc[nH]c3c2)n1 | 1.31 µM (active)
12 | CN(C)C/C=C/C(=O)Nc1cccc(C(=O)Nc2cccc(Nc3ncc(Cl)c(-c4c[nH]c5ccccc45)n3)c2)c1 | 0.658 µM (active)
13 | COc1cc(C(=O)NC2CCN(C)CC2)c(F)cc1Nc1ncc2c(n1)N(C1CCCC1)CC(F)(F)C(=O)N2C | 14.7 µM (active)

Source: PubChem BioAssay (NCATS)
